Screens as filed in PubChem.
An excerpt weighted towards active compounds, which were near 7.9% of everything screened.
MARV entry inh: Marburg virus entry inhibition. 300,000 tested, 1.8% active. Potency, µM (doses to about 37.8 µM), for inactives: top-dose activity change, negative = inhibition, hits mostly inhibitors. Marburg virus pseudotyped entry inhibition, cell reporter; calls by dose curve; tested in HEK293 cells; note: potency is the fitted concentration of half-maximal effect
HCMV inh: human cytomegalovirus inhibition; AID 1259415; HFF cells, HCMV-luciferase reporter, 72 h; stronger effect = lower value; activity change, negative = inhibition, % at 57.5 µM; 410,000 tested, 4.5% active; in the data active = activity change below about -60%; inconclusive = no clear call, values can overlap the other calls; inactive = above about -39%
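After 16 h attachment at 37C, HFF cells received test compound and HCMV-luciferase (1 PFU/cell); reporter luminescence read 72 h later, data normalized against buffer-only and known inhibitor Salinomycin.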
HCV inhibitor: blocks hepatitis C virus; AID 651820; 340,000 tested, 3.4% active; Huh7.5.1 HCVcc-Cre infection, luciferase reporter, 44 h; Potency, µM (titrated, usually from 41.8 µM), inactives show at the top dose activity change, negative = inhibition, actives largely listed as inhibitors; active = well fitted inhibition curve with a large enough effect; inconclusive = small, poorly fitted or top-dose-only effect, or another doubt; inactive = no such curve, though single readings can be large or run the other way; note: potency is the fitted concentration of half-maximal effect
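Compounds are dispensed onto cells plated 4 h earlier at 1,000 per well, with HCVcc-Cre virus (about 0.5 moi) added next. Following 44 h of culture, luminescent signal is measured for 15 sec after 15 min with substrate at room temperature.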
LASV entry inh: inhibitors of Lassa virus binding or cell entry | Lassa virus pseudotype entry inhibition, cell reporter | Potency, µM (top dose mostly 37.9 µM), without a hit: at the top dose activity change, negative = inhibition, most hits filed as inhibitors | 300,000 tested, 1.2% active; calls by dose curve; tested in HEK293 cells; note: potency is the fitted concentration of half-maximal effect; nearly all actives have a fitted effect of over 50% in size
FMDV inh: antivirals against foot and mouth disease virus | FMDV antiviral cell-based qHTS | Potency, µM (series often up to 57.9 µM), for inactives: at the top dose activity change, negative = inhibition, hits mostly inhibitors | 410,000 tested, 1.2% active | AID 1159524; calls by dose curve; tested in HEK293T cells; note: read-out not given here; potency is the fitted concentration of half-maximal effect; nearly all actives have a fitted effect of over 45% in size
The depositor's hits bear a star; u = inconclusive; x = not tested or not shown; + = active, no number; ! = not active in a repeat; [ ] = dose if it differs, or a comment. % is set by controls: 0 for no effect and ±100 for the full control effect.

SMILES	MARV entry inh	HCMV inh	HCV inhibitor	LASV entry inh	FMDV inh
Cc1ccccc1C(=O)N/N=C/c1ccc([N+](=O)[O-])s1	4.11µM*	-95.9*	u	-24.3%	x
COc1ccc(Nc2cc(C(=O)NCCCN(C)Cc3ccccc3)c3ccccc3n2)cc1	x	-93.4*	x	-14.3%[46.1 µM]	-12.8%
CN(C(=O)c1cnn(-c2nccc(-c3ccccc3C(F)(F)F)n2)c1C1CC1)C1CCOC1 (centres undefined)	x	x	x	x	33.2%
O=C(O)CSc1nc(-c2cccs2)cc(C(F)(F)F)n1	u	-18.9	-21.8%	9.1%	-13.8%
O=C(N/N=C/c1ccccc1)c1cc(-c2ccc3c(c2)OCO3)n[nH]1	-22.3%[46.1 µM]	10.5	2.4%	-0.9%[46.1 µM]	2.7%
CC(=O)n1cc(N(C(=O)CCl)c2ccc([N+](=O)[O-])cc2)c2ccccc21	u	u	7.08µM*	u	10µM*
N#Cc1c(NC(=O)CS(=O)(=O)c2ccc(Cl)cc2)sc2c1CCCCC2	x	u	x	-19.3%[46.1 µM]	-14.7%
O=C(c1ccc(NS(=O)(=O)c2ccc3[nH]c(=O)[nH]c3c2)cc1)N1CCN(c2ccccc2O)CC1	21.9%[46.1 µM]	-8.9	12.5%	-0.6%	-14.1%
COCCCNC(=S)N1CCCN(c2nc3cc(C)c(C)cc3cc2C#N)CC1	-8.3%[46.1 µM]	-36.0	22.4µM*	-19.9%[46.1 µM]	23.1%
O=C(Nc1ccc(N2CCN(C(=O)c3ccc(Cl)cc3)CC2)cc1)c1ccc([N+](=O)[O-])o1	u	-95.7*	10µM*	-28.8%[46.1 µM]	u
Cc1ccc(C(O)c2ncc(-c3ccccc3Cl)[nH]2)cc1 (centres undefined)	x	38.2	x	x	68.6%
CCNc1nc(NCC)n2c(SCC(=O)Nc3cccc(Cl)c3)nnc2n1	-9.6%	x	u	u	-21.1%
COc1ccc(C(CNC(=O)c2cc(SC)ccc2Cl)N(C)C)cc1 (centres undefined)	x	-32.8	-23.6%	x	-1.9%
CC(Oc1cccc(Cl)c1)C(=O)Nc1nc(-c2ccccn2)cs1 (centres undefined)	u	-71.9*	6.31µM*	u	u
Cc1cccc(N2CCN(C(=O)C3CCN(c4ncnc5c4nc4n5CCCCC4)CC3)CC2)c1C	x	-76.5*!	7.08µM*	u	20µM*
CCCc1cc(N2CCOCC2)n2ncc(-c3ccccc3)c2n1	x	-61.8*	u	x	-1.8%
Cc1[nH]c(C)c(C(=O)/C=C/c2ccc([N+](=O)[O-])cc2)c1C	x	-100.9*	u	x	20.9%
CSc1ccccc1NC(=O)CN(C)Cc1cccc(Cl)c1	u	-37.9	-8.1%	u	u
Cc1ccc(-c2noc(CCCC(=O)Nc3cccnc3)n2)cc1	u	-63.1*	-56.7%	u	u
Cc1c(Cc2ccc3c(c2)OCO3)sc(NC(=O)C2CC2)c1C(N)=O	6.8%[46.1 µM]	0.0	-5.0%	8.91µM*	u
Cc1cccc(-c2cc(C(=O)N3CCCc4ccccc43)c3ccccc3n2)c1	u	42.1	11.8%	-11.8%	29.3%
Cc1nn(-c2ccccc2)c(C)c1-c1nnc(-c2c(C)nn(-c3ccccc3)c2C)o1	u	2.3	u	u	31.6µM*
Cc1nc2ccc(NS(=O)(=O)c3ccc4c(c3)OCCO4)cc2s1	u	-33.0	3.16µM*	u	-12.6%
CCOC(=O)CCN(c1ccccc1)S(=O)(=O)c1cc(-c2cc(C)no2)ccc1C	x	-10.9	x	-29.8%[46.1 µM]	-10.6%
Cc1c(Cl)cccc1-c1ccc(CNCc2ccccn2)o1	x	-15.5	-10.1%	x	7.2%
SMILES	MARV entry inh	HCMV inh	HCV inhibitor	LASV entry inh	FMDV inh
N#CCCSc1nc(N2CCOCC2)c2c(c1C#N)CCCC2	-4.4%	-34.2	u	u	u
CC1(C)C(=O)Nc2ccccc2N1C(=O)COC(=O)Cc1ccccc1F	6.5%	u	10.6%	5.1%	-12.6%
COc1ccc(-c2cc(C)no2)cc1S(=O)(=O)N1CCOc2ccccc21	x	19.1	2.8%	-18.7%[46.1 µM]	-13.0%
OC1(c2cccnc2)CCN(Cc2ccc3c(c2)CN(Cc2ccc(Cl)cc2)CCO3)CC1	x	x	x	x	-20.3%
Cc1ccc(-c2nnc(Nc3cccc(Cl)c3)c3ccccc23)cc1S(=O)(=O)NCC1CCCO1 (centres undefined)	-26.1%[46.1 µM]	-65.1*	x	u	58.0%
COc1ccc(/C=N/NC(=S)Nc2ccccc2)cc1COc1ccc(F)cc1F	u	-9.3	u	1.64µM*	8.6%
Cc1ccc2c(C)c(C(=O)Nc3nnc(C)s3)oc2c1	8.0%	-99.4*	2.7%	-8.7%	30.5%
CN(C)CCCNS(=O)(=O)c1ccc(N2CCC(c3ccc(Cl)cc3)=N2)cc1	x	-102.1*	3.98µM*	x	x
Cc1ccc(/C=N/NC(=O)c2c[nH]c3ccccc23)s1	u	-72.1*	-2.5%	-18.3%	50.6%
NC(=O)c1ccc(-c2nc(-c3ccc4c(c3)OCO4)c(-c3ccccn3)[nH]2)cc1	x	x	x	6.28µM*	-4.3%
N/C(Cc1ccc(Cl)cc1)=N\OC(=O)c1ccc2ccccc2c1	2.82µM*	9.5	31.6µM*	u	-9.9%
COc1cccc(C(=O)NCC(c2cccnc2)N2CCN(c3ccccc3OC)CC2)c1 (centres undefined)	x	x	u	x	35.5µM*
O=C(NCc1cccnc1)c1ccc(-c2ccc(F)c(F)c2)c2ccoc12	x	-85.3*	x	x	u
Cc1cc(NCc2ccccc2)nc2ccccc12	u	-4.2	u	-5.9%	6.4%
Cc1cccc2c1NC1(CCCC1)CC2C (centres undefined)	x	-63.0*	5.8%	x	-23.9%
Cc1cc(-c2cc(F)cc3c2OC(CNC(=O)[C@@H]2CCC(=O)N2)C3)ccc1F (some centres undefined)	x	x	x	x	-0.2%
COc1ccccc1Nc1nc2c(S(=O)(=O)c3ccc(C(C)C)cc3)nnn2c2ccsc12	x	19.5	x	22.5%[46.1 µM]	-12.5%
Oc1cc(CNC2CCCCC2)c(O)cc1CNC1CCCCC1	-3.8%[46.1 µM]	-18.0	-20.8%	11.9%[46.1 µM]	3.9%
Cc1ccc(S(=O)(=O)N/N=C\c2ccc([N+](=O)[O-])o2)cc1C	7.7%[46.1 µM]	12.8	8.2%	u	1.5%
COC(=O)c1c(NC(=O)C(=O)NCCCN2CCOCC2)sc2c1CCCC2	x	11.8	22.4µM*	x	-32.1%
COCCn1c(SCC(=O)N2CC(=O)Nc3ccccc32)nc2ccccc21	u	-14.3	12.8%	2.3%	-18.6%
O=C(CO/N=C\c1ccccc1)Nc1ccccc1C(=O)N1CCOCC1	-7.6%	-34.4	-13.6%	-22.5%	u
Cc1ccc(C(=O)OCC(=O)Nc2ccc(C)c(S(=O)(=O)N3CCCCC3)c2)c(O)c1	x	8.5	x	x	u
O=C(CN1CCN(C(=O)c2ccc(-c3nc4ccccc4s3)o2)CC1)Nc1ccc(F)cc1	x	-2.0	12.6µM*	x	u
Cc1ccccc1-c1nc(CS(=O)(=O)CC(=O)N2CCN(c3ccccc3)CC2)c(C)o1	-13.9%[46.1 µM]	-28.8	x	-22.3%[46.1 µM]	u
O=C(COc1ccc(Br)cc1)NC(=S)Nc1ccccc1N1CCOCC1	-3.3%	30.0	x	4.3%	2.1%
Cc1oc2c(c1C(=O)Nc1ccc(Cl)cc1F)C1=NCCN1C=N2	x	-11.0	x	23.9%[46.1 µM]	-21.3%
CCOC(=O)CN1C(=O)NC(c2cccc(F)c2)C(C(=O)OC)=C1C (centres undefined)	-23.8%[14.2 µM]	x	x	x	x
CS(=O)(=O)N1CCC(C(=O)NCc2ccc(Cl)cc2)CC1	x	-20.2	14.8%	x	-6.7%
CCCSc1nc(N2CCOCC2)c2c(c1C#N)CCCC2	-28.1%	-31.3	11.2µM*	-17.8%	u
